# Rows were chosen to be rich in hits. Some 7.3% of all compounds tested hit in one or more screens of this group.
# HCMV inh: human cytomegalovirus inhibition | AID 1259415 | HFF cells, HCMV-luciferase reporter, 72 h; hits give low values | 410,000 compounds, 4.5% hits | activity change, negative = inhibition, % at 57.5 µM; in the data active means activity change below about -60%; inconclusive means no clear call, values can overlap the other calls; inactive means above about -39%
#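 Human foreskin fibroblasts infected with luciferase-reporter HCMV at MOI 1 PFU/cell, compounds at two doses. Luciferase measured 72 h post infection; normalized to buffer-only basal and Salinomycin (10uM) controls.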
# AmpC inh no detg: blocks E. coli AmpC beta-lactamase in detergent-free assay | Potency, µM (top dose mostly 57.1 µM), for inactives: at the highest dose activity change, negative = inhibition, usual class: inhibitors | AID 485341 | AmpC nitrocefin hydrolysis, absorbance 480 nm, 0.0001% Triton | P00811 | 330,000 compounds, 0.52% hits;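 further: potency means the concentration at half of the fitted maximal effect; plate controls were no compound for no effect and no enzyme for full effect; nearly all actives have a fitted effect of over 20% in size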
# Target sequence (P00811 whole entry, looked up): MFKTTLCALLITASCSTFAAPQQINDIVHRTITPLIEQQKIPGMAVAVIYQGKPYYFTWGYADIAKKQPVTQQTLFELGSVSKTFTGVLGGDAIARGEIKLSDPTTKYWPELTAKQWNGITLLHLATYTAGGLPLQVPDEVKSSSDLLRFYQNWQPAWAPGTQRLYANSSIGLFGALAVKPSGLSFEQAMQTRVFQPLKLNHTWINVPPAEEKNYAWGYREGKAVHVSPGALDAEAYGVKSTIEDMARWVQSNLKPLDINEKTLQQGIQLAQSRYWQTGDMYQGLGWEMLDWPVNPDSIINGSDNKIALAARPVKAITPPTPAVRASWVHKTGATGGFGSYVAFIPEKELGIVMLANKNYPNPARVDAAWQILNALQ
#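 AmpC (5.3 nM in the dispensed reagent) in 20 mM phosphate pH 7.0 with 0.01% (detergent screen) or 0.0001% Triton X-100 was preincubated with compounds for 15 min at room temperature. Nitrocefin was then added from an 800 uM solution, and hydrolysis was followed at 480 nm.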
# AmpC inh detg: blocks E. coli AmpC beta-lactamase in detergent assay. P00811. AmpC hydrolysis of nitrocefin, absorbance 480 nm, 0.01% Triton. Potency, µM (series often up to 114 µM), for the others: at the highest dose activity change, negative = inhibition, hits mostly inhibitors. 370,000 compounds, 0.041% hits;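 further: potency means the concentration at half of the fitted maximal effect; 0% = no-compound wells and -100% = no-enzyme wells; nearly all actives have a fitted effect of over 25% in size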
#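 AmpC (5.3 nM in the dispensed reagent) in 20 mM phosphate pH 7.0 with 0.01% (detergent screen) or 0.0001% Triton X-100 was preincubated with compounds for 15 min at room temperature. Nitrocefin was then added from an 800 uM solution, and hydrolysis was followed at 480 nm.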
# HCV inh: blocks hepatitis C virus; Huh7.5.1 HCVcc-Cre infection, luciferase reporter, 44 h; Potency, µM (top dose mostly 41.8 µM), for the others: top-dose activity change, negative = inhibition, hits mostly inhibitors; 340,000 compounds, 3.4% hits; AID 651820; further: potency means the concentration at half of the fitted maximal effect
#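 Compounds are dispensed onto cells plated 4 h earlier at 1,000 per well, with HCVcc-Cre virus (about 0.5 moi) added next. Following 44 h of culture, luminescent signal is measured for 15 sec after 15 min with substrate at room temperature.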
# FMDV inh: antivirals against foot and mouth disease virus | Potency, µM (top dose mostly 57.9 µM), for the others: top-dose activity change, negative = inhibition, actives largely listed as inhibitors | FMDV antiviral cell-based qHTS | 410,000 compounds, 1.2% hits; calls by dose curve; tested in HEK293T cells; further: read-out not given here; potency means the concentration at half of the fitted maximal effect; nearly all actives have a fitted effect of over 45% in size
# Active calls of the source: *; ? = inconclusive; / = no result shown; ! = not active in a repeat; [ ] = remark or other dose. Unless noted, the call rests on the fitted dose curve; in most records, active means well fitted curve in the direction sought with a large enough effect; inconclusive means small, poorly fitted or top-dose-only effect, or another doubt; inactive means no such curve, though single readings can be large; an effect the other way counts as inactive or inconclusive. Unless noted, on the % scale 0 is the no-effect control and ±100 the full control effect.
SMILES,HCMV inh,AmpC inh no detg,AmpC inh detg,HCV inh,FMDV inh
O=C1CCc2cc(S(=O)(=O)NCc3ccc(F)cc3)cc3c2N1CC3,9,-9%,0%,-6%,45%
COc1ccc(CNc2nn3c(-c4cccc(C(=O)N(C)C)c4)cnc3s2)cc1,-66*,/,/,/,0%
CC(C)COP(=O)(c1ccc(N(C)C)cc1)C(O)c1ccccc1F (stereo not drawn),-6,53%,-3%,3.5µM*,22%
CCOc1ccc(NC(=O)c2cc3c(s2)-c2ccccc2OC3)cc1,-27,/,21%,/,-27%
COC(=O)C1(C)CN(S(=O)(=O)c2ccc(C)cc2)c2cc(OC)ccc2C1=O (stereo not drawn),-39,-3%,?,5%,?
Cc1ccc(CCNc2ncnc(Cl)c2N)cc1,-84*,/,/,1µM*,0%
CC1(C)CC(C(=O)N2CCOc3ccc(CN4CCN(Cc5ccccn5)CC4)cc3C2)CCO1 (stereo not drawn),/,/,/,/,-9%
CCN(C(=O)C1CCCN(c2ncnc3c2nc2n3CCCCC2)C1)c1cccc(Cl)c1 (stereo not drawn),-87*!,165%,-3%,-6%,?
CCC(C)n1c(C)nc2c(c1=O)c1nc3ccccc3nc1n2CCC1=CCCCC1 (stereo not drawn),-88*,-16%,-15%,17%,7%
COC1=C(OC)C(=O)C(Sc2ccc3ccccc3c2)=CC1=O,-81*,/,/,?,0%
CC[C@@]1(O)C(=O)OCc2c1cc1n(c2=O)Cc2cc3ccccc3nc2-1,/,-14%,2%,/,-3%
O=C(Cc1ccc(NC(=O)C2CCN(C(=O)c3ccccc3)CC2)cc1)Nc1cccc(C(=O)N2CCCC2)c1,0,/,/,-11%[8.37 µM],-14%
O=C(Nc1ccc2oc(-c3ccccc3)nc2c1)c1ccccc1F,-89*,-25%,-4%,?,40%
CN(C(=O)c1ccccc1)C1c2c(ccc3ccccc23)OCC1CO (stereo not drawn),?,-15%,-2%,0%,-13%
CC1=C(C(=O)Nc2ccccc2)C(c2ccco2)NC(=O)N1 (stereo not drawn),-97*,/,/,8%,-21%
CCOC(=O)Cn1c(C(F)(F)F)nc2nc(Cl)c(Cl)nc21,-98*,/,/,?,?
O=C(NCc1ccccn1)c1ccc(Cn2cc(Br)cn2)o1,23,?,-1%,7%,/
O=[N+]([O-])c1cccc(-c2ccc(/C=N/NC(=S)Nc3ccccc3)o2)c1,-29,?,?,-15%,-6%
CCC(C)(C)c1ccc(OCCCC[n+]2ccc(C)cc2)c(C(C)(C)CC)c1,-97*,257%,-7%,?,?
COCCNC(=O)/C(C#N)=C/c1cc(C)n(-c2ccc(C)cc2)c1C,16,82%,8%,10µM*,13%
CN(C)C=Nc1ncc2c3ccccc3n(Cc3ccccc3)c2c1C#N,-28,1%,-6%,0%,-14%
COc1cc(/C=C/C(=O)N2CCN(CC(O)COc3ccccc3)CC2)cc(OC)c1OC (stereo not drawn),-82*,149%,-4%,-21%,?
CN(CC(=O)Nc1cccc(F)c1)C(=O)c1cc(-c2ccco2)nc2ccccc12,-34,18µM*,-10%,23%,-22%
O=[N+]([O-])c1cccc(S(=O)(=O)Nc2nc3ccccc3nc2Nc2cccc(S(=O)(=O)N3CCCCC3)c2)c1,-100*,-30%,-5%,10µM*,?
C[C@@H]1CN([C@@H](C)CO)C(=O)CCCn2nncc2CO[C@H]1CN(C)C(=O)Nc1ccc(N2CCN(C)CC2)cc1,-15,/,/,/,/
SMILES,HCMV inh,AmpC inh no detg,AmpC inh detg,HCV inh,FMDV inh
COc1cccc(N2CCN(CC(=O)NC3=Nc4ccccc4N=C(C)C3c3ccccc3)CC2)c1 (stereo not drawn),1,66%,8%,?,-25%
COc1ccc(-c2nc3ccccc3c(=O)n2-c2cccnc2)cc1,-77*,-5%,5%,7%,-20%
O=C(N1CCN(CCO)CC1)N1c2ccccc2C=Cc2ccccc21,91,24%,-13%,-2%,2%
Cc1ccccc1C(C)(O)c1cnc(C)n1Cc1ccccc1 (stereo not drawn),-15,/,/,/,-28%
Cn1cccc1/C=C1\Cc2ccccc2C1=O,101,-13%,?,?,56%
CCOC(=O)c1ccc(NC(=O)c2ccccc2[N+](=O)[O-])cc1,22,-25%,3%,?,10%
CC(C)Cc1csc(=S)[nH]1,-4,/,/,14%,-19%
N#Cc1ccc(S(=O)(=O)NC2CCCCNC2=O)cc1 (stereo not drawn),-21,-7%,-10%,0%,-12%
CC(C)(C)NC(=O)C(c1ccc(O)cc1)N(C(=O)CCC(=O)Nc1ccccn1)c1ccc(F)cc1 (stereo not drawn),-13,-29%,0%,-1%,-12%
O=C(Nc1cccnc1)c1ccc(CSc2ccc(Cl)cc2)o1,-29,/,/,/,/
Cc1cnc(NC(=O)CCNC(=O)c2ccc([N+](=O)[O-])cc2)s1,-17,-12%[2.29 µM],-11%,-3%,-2%
COC(=O)C1=C(c2ccccc2OCc2ccccc2)C[C@@H]2CC[C@H]1N2C(=O)NCc1ccc(N(C)C)cc1,?,43%,2%,?,-18%
CCOC(=O)N1CCN(CC(O)COc2ccc(-c3ccccc3)cc2)CC1 (stereo not drawn),0,133%,?,-21%,?
NC(=O)c1ccccc1NC(=O)CN1CCN(Cc2ccc(Cl)cc2Cl)CC1,?,59%,-9%,?,18µM*
COc1cc(OC)c(NC(=O)C2=C(C)C(=O)OC23CCCCC3)cc1Cl,?,/,-1%,/,-9%
CCOC(=O)C1=C(C)C(c2ccc(OC)cc2)NC(=S)N1 (stereo not drawn),49,-8%,-3%,-2%,-21%
Cc1ccc(-c2nnc(N3CCC(C)CC3)c3ccccc23)cc1,-32,-44%,-7%,?,?
CCn1cc(CCC(=O)NCc2ccccc2OC)c2ccccc21,3,-7%,1%,10µM*,7%
O=C(C1CCN(S(=O)(=O)c2ccc(F)cc2)CC1)N1CC=C(c2ccccc2)CC1,-101*,1%,4%,?,-22%
CCC(C)NCCOCCOc1ccccc1-c1ccccc1 (stereo not drawn),-23,35%,-3%,13µM*,-11%
COC(=O)CNC(=O)c1ccc(C)s1,-102*,-1%,2%,-21%,7%
O=C(/C=C/c1ccccc1)N1CCN(S(=O)(=O)c2ccc(F)cc2)CC1,-12,4%,-5%,12%,-19%

# Assay outcomes (PubChem BioAssay)
